What was measured:
Assay in all cases: PBM binding z-score (relative to random genomic background probes); higher = stronger binding; sequences stand for … in GC…GCGATTGACAGCGTAGAATGAAGG
[1] = test system: FXR:RXRa (NR concentration 270 nM, RXRa partner concentration 90 nM)
Method in brief: (§1)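 Custom Agilent 4×180K protein-binding microarrays carried double-stranded probes, each with a 34-nt variable region. These regions held direct-repeat seeds, single-nucleotide variants, half-site ablations and random human genomic background sequences. Ligand-free nuclear receptor dimers were incubated on the arrays for 1 h, antibodies against each partner (one per run) detected binding, and scanned fluorescence was regression-normalized. Binding z-scores take the random background probes as reference.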

[2] = test system: LXRa:RXRa (NR concentration 270 nM, RXRa partner concentration 90 nM)
Method in brief: as §1

[3] = test system: LXRa homodimer (NR concentration 270 nM)
Method in brief: as §1

[4] = test system: LXRb:RXRa (NR concentration 270 nM, RXRa partner concentration 90 nM)
Method in brief: as §1

[5] = test system: LXRb homodimer (NR concentration 270 nM)
Method in brief: as §1

[6] = test system: PPARa:RXRa (NR concentration 270 nM, RXRa partner concentration 90 nM)
Method in brief: as §1

[7] = test system: PPARg:RXRa (NR concentration 180 nM, RXRa partner concentration 90 nM)
Method in brief: as §1

[8] = test system: PPARg:RXRa 270nM:90nM, anti-RXR (NR concentration 270 nM, RXRa partner concentration 90 nM)
Method in brief: as §1

[9] = test system: PPARg:RXRa 30nM:10nM, anti-RXR (NR concentration 30 nM, RXRa partner concentration 10 nM)
Method in brief: as §1

[10] = test system: PPARg:RXRa 90nM:30nM, anti-RXR (NR concentration 90 nM, RXRa partner concentration 30 nM)
Method in brief: as §1

[11] = test system: PPARg:RXRa DBDmut IVT, anti-RXR (DBD mutation: RXRa K156A/R161A, NR concentration 270 nM, RXRa partner concentration 90 nM)
Method in brief: as §1

[12] = test system: PPARg:RXRa IVT, anti-PPARg (NR concentration 270 nM, RXRa partner concentration 90 nM)
Method in brief: as §1

[13] = test system: PPARg DBDmut:RXRa IVT, anti-PPARg (DBD mutation: PPARg1 K132A/R137A, NR concentration 270 nM, RXRa partner concentration 90 nM)
Method in brief: as §1

[14] = test system: PPARg DBDmut IVT, anti-PPARg (DBD mutation: PPARg1 K132A/R137A, NR concentration 270 nM)
Method in brief: as §1

[15] = test system: PPARg homodimer (NR concentration 180 nM)
Method in brief: as §1

[16] = test system: PXR:RXRa (NR concentration 270 nM, RXRa partner concentration 90 nM)
Method in brief: as §1

[17] = test system: PXR homodimer (NR concentration 270 nM)
Method in brief: as §1

[18] = test system: RARa:RXR (NR concentration 270 nM, RXRa partner concentration 90 nM)
Method in brief: as §1

[19] = test system: RARa homodimer (NR concentration 270 nM)
Method in brief: as §1

[20] = test system: RARb:RXRa (NR concentration 270 nM, RXRa partner concentration 90 nM)
Method in brief: as §1

Sequence	PBM binding z-score [1]	PBM binding z-score [2]	PBM binding z-score [3]	PBM binding z-score [4]	PBM binding z-score [5]	PBM binding z-score [6]	PBM binding z-score [7]	PBM binding z-score [8]	PBM binding z-score [9]	PBM binding z-score [10]	PBM binding z-score [11]	PBM binding z-score [12]	PBM binding z-score [13]	PBM binding z-score [14]	PBM binding z-score [15]	PBM binding z-score [16]	PBM binding z-score [17]	PBM binding z-score [18]	PBM binding z-score [19]	PBM binding z-score [20]
GCTTACGGGTCAAAGTTTATAGCATGAATAGAAT	6.86	4.62	0.38	4.67	0.532	6.2	9.24	8.11	7.16	8.84	4.19	5.17	1.43	1.62	2.34	4.83	1.1	6.42	0.895	4.06
GCGACTGGGCCATCAGCAGGTTACCATAACTTAA	-0.78	-0.767	-0.789	-0.559	-1.23	0.242	0.386	-0.176	-0.886	-0.265	2.78	2.04	-0.993	-1.45	-0.551	-0.569	-0.71	-0.295	-0.835	0.195
GATACAGGGTCAGCTCGAGGCCAGAGTATGGAAA	4.59	2.87	-0.199	2.4	-0.786	4.56	3.36	3.21	0.631	2.06	1.36	2.36	-0.23	-0.691	1.54	3.47	-0.0374	3.66	-0.0976	4.12
CAAACTAGGTCAATGTCAAAGTCGGTTTGTGCCA	3.38	2.45	0.407	1.97	0.714	4.9	7.78	6.44	4.27	6.04	8.51	8.59	5.32	4.74	2.82	1.39	-0.00687	2.11	0.756	3.86
GCATATAGGTAATACAAGGTGAAAATCCGATTGT	0.325	1.44	0.125	0.602	-0.207	1.5	1.55	1.09	0.599	0.773	3.55	3.21	0.778	0.777	0.494	0.273	0.142	1.85	0.843	0.306
CCTAGTTTGTCAAGGTCACACACGCTATAGGTAC	4.49	4.38	3.27	3.87	1.42	4.14	2.44	2.78	0.971	1.93	1.6	2.96	1.92	1.48	4.48	4.71	5.83	4.57	2.66	4.18
ATCTCTAGGTAAGACTCAGTTCAGTGTAGAACGC	0.302	0.547	0.708	0.286	0.886	0.0925	-0.0106	0.309	0.182	0.398	2.3	1.23	0.993	0.824	1.01	1.15	1.68	0.389	1.23	0.291

Source: the supplement of paper PMC6555819
